Results: the supplement of paper PMC11018630
Counter-ions that a name gives are not always drawn. ± gives the standard deviation of the averaged measurements.

Test system: RDEB dermal fibroblasts EB119
Experiment: day of extracellular matrix detachment from plate (days); higher = delayed detachment (less fibrotic matrix)
Conditions: compound concentration: 10 uM

`N=C(N)NN` [Aminoguanidine (hydrochloride)] was tested. Which “day of extracellular matrix detachment from plate” value (shortened to “day”) did it give?
Its value is 26.3 ± 1.1.

With `CCN(C)C(=O)Oc1cccc([C@H](C)N(C)C)c1` [Rivastigmine] as the compound, how does the “day” value read?
The value was 30.3 ± 2.9.

For `Cc1ccc(-n2nccn2)c(C(=O)N2CCN(c3nc4cc(Cl)ccc4o3)CC[C@H]2C)c1` [Suvorexant (MK-4305)], which “day” value is on record?
Its value is 25.
